Measurements published in PubChem BioAssay AID1159580 (chemical genetic matrix, 2015).
Out of some 5,500 compounds screened, about 2,000 (36%) were called active. Inconclusive results (about 18%) are left out. Rule as the data show it: active = normalized growth mostly below about 0.91 (no sharp cut-off); inconclusive = no clear call, values can overlap the other calls; inactive = mostly above about 0.92. Some of the results follow.

Assay: chemical genetic growth profiling, strain panel (AID 1159580);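 also: tested at 20 µM; growth read once vehicle control cultures reached saturation at 30 °C; 1 = growth at the plate median or of vehicle wells; lower values mean less growth of the strain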
Conditions: S. cerevisiae deletion strains, growth OD

Measured: normalized growth

CC(C)(C)C(=O)NC(=S)N/N=C\c1cc(Cl)cc(Cl)c1O
inactive: locus YAR019C, strain CDC15, stronger effect = lower value 0.924 | locus YBL105C, strain PKC1, stronger effect = lower value 0.937 | locus YBR135W, strain CKS1, stronger effect = lower value 0.907 | locus YBR136W, strain MEC1, stronger effect = lower value 0.936 | locus YBR160W, strain CDC28, stronger effect = lower value 0.94 | locus YDL017W, strain CDC7, stronger effect = lower value 0.94 | locus YDL028C, strain MPS1, stronger effect = lower value 0.927 | locus YDL101C, strain DUN1, stronger effect = lower value 0.949 | locus YDL108W, strain KIN28, stronger effect = lower value 0.936 | locus YDL132W, strain cdc53, stronger effect = lower value 0.961 | locus YDR052C, strain DBF4, stronger effect = lower value 0.945 | locus YDR054C, strain cdc34, stronger effect = lower value 0.918 | locus YDR226W, strain ADK1, stronger effect = lower value 0.958 | locus YFL009W, strain cdc4, stronger effect = lower value 0.924 | locus YFL029C, strain CAK1, stronger effect = lower value 0.923 | locus YFR003C, strain YPI1, stronger effect = lower value 0.947 | locus YFR028C, strain CDC14, stronger effect = lower value 0.938 | locus YIL147C, strain SLN1, stronger effect = lower value 0.933 | locus YJL128C, strain PBS2, stronger effect = lower value 0.974 | locus YJR016C, strain ILV3, stronger effect = lower value 0.922 | locus YKL193C, strain SDS22, stronger effect = lower value 0.921 | locus YMR001C, strain CDC5, stronger effect = lower value 0.919 | locus YMR277W, strain FCP1, stronger effect = lower value 0.926 | locus YNL006W, strain LST8, stronger effect = lower value 0.924 | locus YNL161W, strain CBK1, stronger effect = lower value 0.932 | locus YNL207W, strain RIO2, stronger effect = lower value 0.953 | locus YNL222W, strain SSU72, stronger effect = lower value 0.926 | locus YOL078W, strain AVO1, stronger effect = lower value 0.916 | locus YOR329C, strain SCD5, stronger effect = lower value 0.949 | locus YPL209C, strain IPL1, stronger effect = lower value 0.93 | locus YPR025C, strain CCL1, stronger effect = lower value 0.928 | locus YPR106W, strain ISR1, stronger effect = lower value 0.969 | locus YPR111W, strain DBF20, stronger effect = lower value 0.954 | strain NNK1, stronger effect = lower value 0.958
active: locus YDL214C, strain PRR2, stronger effect = lower value 0.333 | locus YDR477W, strain SNF1, stronger effect = lower value 0.566 | locus YER123W, strain YCK3, stronger effect = lower value 0.167 | locus YER133W, strain GLC7, stronger effect = lower value 0.48 | locus YFR019W, strain FAB1, stronger effect = lower value 0.365 | locus YGR040W, strain KSS1, stronger effect = lower value 0.546 | locus YGR052W, strain FMP48, stronger effect = lower value 0.346 | locus YGR092W, strain DBF2, stronger effect = lower value 0.165 | locus YHR030C, strain SLT2, stronger effect = lower value 0.278 | locus YHR079C, strain IRE1, stronger effect = lower value 0.144 | locus YHR082C, strain KSP1, stronger effect = lower value 0.277 | locus YHR205W, strain SCH9, stronger effect = lower value 0.248 | locus YJL095W, strain BCK1, stronger effect = lower value 0.2 | locus YJL157C, strain FAR1, stronger effect = lower value 0.215 | locus YJR066W, strain TOR1 (second series), stronger effect = lower value 0.149 | locus YJR066W, strain TOR1, stronger effect = lower value 0.182 | locus YKL048C, strain ELM1, stronger effect = lower value 0.439 | locus YKL067W, strain YNK1, stronger effect = lower value 0.286 | locus YKL101W, strain HSL1, stronger effect = lower value 0.237 | locus YKL203C, strain TOR2, stronger effect = lower value 0.332 | locus YLR113W, strain HOG1, stronger effect = lower value 0.245 | locus YLR133W, strain CKI1, stronger effect = lower value 0.224 | locus YLR403W, strain SFP1, stronger effect = lower value 0.35 | locus YML070W, strain DAK1, stronger effect = lower value 0.285 | locus YMR205C, strain PFK2 (second series), stronger effect = lower value 0.221 | locus YNL020C, strain ARK1, stronger effect = lower value 0.19 | locus YNL183C, strain NPR1, stronger effect = lower value 0.269 | locus YNL307C, strain MCK1 (second series), stronger effect = lower value 0.18 | locus YOL136C, strain PFK27, stronger effect = lower value 0.242 | locus YOR061W, strain CKA2, stronger effect = lower value 0.245 | locus YOR119C, strain RIO1, stronger effect = lower value 0.547 | locus YOR231W, strain MKK1, stronger effect = lower value 0.173 | locus YPL031C, strain PHO85, stronger effect = lower value 0.498 | locus YPL153C, strain RAD53, stronger effect = lower value 0.27 | locus YPL204W, strain HRR25, stronger effect = lower value 0.249 | locus YPL256C, strain CLN2, stronger effect = lower value 0.285 | strain TSCII, stronger effect = lower value 0.768
